PubChem BioAssay
For part of these data: Measured potencies and affinities stand elsewhere. The source made the active and inactive calls.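 The calls were made as follows, unless noted: active = compound raising the membrane signal above positive-control mean plus 3 SD in both repeats, and a primary screen hit; inactive = the rest.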

How the values were obtained:
[1] = test system: TRPC4 beta (transient receptor potential cation channel C4), mouse; experiment: TRPC4 cation channel opening, retest – cell-based, Fluo4 calcium, HEK293 TRPC4beta/mu-opioid, duplicates, 10 µM, confirmation (AID 2426;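 active = fluorescence ratio normalized to control raised more than 50% in primary screen plus both repeat runs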;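 as to activation: percent rise of integrated ratio over buffer wells lacking compound which define 0%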); conditions: Fluo4 calcium fluorescence, at 10 µM; hits give high values
[2] = test system: transient receptor potential cation channel C4 beta (TRPC4), mouse; experiment: TRPC4 cation channel opening, second retest – cell-based, second round, Fluo4, HEK293 TRPC4beta/mu-opioid, 1 µM, confirmation (AID 2461;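 active = primary screen active and over 50% activation in each of two duplicate runs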); conditions: Fluo4 calcium fluorescence, at 1 µM; hits give high values
[3] = test system: TRPC4 (transient receptor potential cation channel C4 beta), mouse; experiment: potentiation of DAMGO EC20 TRPC4 response – cell-based, second round, Fluo-4, HEK293 TRPC4beta/mu-opioid, 1 µM, confirmation (AID 2554;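 active = primary screen hit whose fluorescence ratio, in both repeats, exceeds the weak agonist control mean by 3 SD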); conditions: DAMGO EC20, Fluo-4 calcium flux, at 1 µM; hits give high values
[4] = test system: TRPC4 beta (transient receptor potential cation channel C4), mouse; experiment: potentiation of DAMGO EC20 TRPC4 response – cell-based, Fluo-4, HEK293 TRPC4beta/mu-opioid, confirmation (AID 2555;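 active = primary screen hit whose calcium fluorescence ratio, in both repeats, exceeds the weak agonist control mean by 3 SD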); conditions: DAMGO EC20, Fluo-4 calcium flux, at 10 µM; hits give high values
[5] = biological target: Short transient receptor potential channel 4 (Mus musculus) (UniProt Q9QUQ5); experiment: blockers of DAMGO-evoked TRPC4 calcium flux – cell-based, Fluo4, HEK293 TRPC4beta/mu-opioid, confirmation (AID 2636;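 active = calcium signal cut by more than 3 SD below the full-agonist control yet still positive, in both repeats and the earlier primary screen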); conditions: at 10 µM; hits give high values
[6] = biological target: Short transient receptor potential channel 4 (Mus musculus) (UniProt Q9QUQ5); experiment: blockers of DAMGO-evoked TRPC4 calcium flux – cell-based, second round, Fluo4, HEK293 TRPC4beta/mu-opioid, 1 µM, confirmation (AID 2637;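 active = calcium signal ratio cut to more than 3 SD under the fully stimulated control mean yet still positive, in both repeats and the primary screen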); conditions: at 1 µM; hits give high values
[7] = biological target: Short transient receptor potential channel 4 (Mus musculus) (UniProt Q9QUQ5); experiment: calcium entry via TRPC4 opening agents – cell-based, HEK293 TRPC4/mu-opioid, Fluo-4 calcium, dose response (AID 434937;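 active = primary screen activator hit with a dose response curve and TRPC4 channel activation at any tested dose; inactive = no activation, no dose response, or not a primary hit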)
[8] = biological target: Short transient receptor potential channel 4 (Mus musculus) (UniProt Q9QUQ5); experiment: potentiation of DAMGO-evoked TRPC4 calcium signal – cell-based, HEK293 TRPC4/mu-opioid, Fluo-4 calcium, EC20 DAMGO, dose response (AID 434941;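 active = earlier screen potentiator hit that boosts the TRPC4 ion channel at some dose, with a dose response; inactive = no potentiation, no dose response, or not a prior hit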;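 also: calcium entry triggered by an EC20 dose of DAMGO at the co-expressed mu-opioid receptor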)
[9] = biological target: Short transient receptor potential channel 4 (Mus musculus) (UniProt Q9QUQ5); experiment: block of DAMGO-driven TRPC4 calcium entry – cell-based, HEK293 TRPC4/mu-opioid, Fluo-4 calcium, dose response (AID 434942;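 active = primary screen inhibitor hit that blocks the TRPC4 channel at some tested dose, yielding a dose curve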)
[10] = biological target: Short transient receptor potential channel 6 (Mus musculus) (UniProt Q61143); experiment: TRPC6 blockade by TRPC4 inhibitor hits – cell-based, HEK293, membrane potential dye, duplicate, selectivity assay for TRPC4 inhibitor project, confirmation (AID 434948;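 active = active in primary screen and both duplicates, each dropping signal beyond three positive-control SD with fluorescence still positive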); conditions: HEK293 TRPC6, membrane potential dye fluorescence, at 10 µM, stimulated with maximal-effect acetylcholine; hits give high values
[11] = biological target: Short transient receptor potential channel 6 (Mus musculus) (UniProt Q61143); experiment: TRPC6 opening by TRPC4 activator hits – cell-based, HEK293, membrane potential dye, duplicate, selectivity assay for TRPC4 activator project, confirmation (AID 434950;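 active = membrane potential signal rise above negative control mean plus 3 SD in both duplicates, also active in the earlier TRPC4 screen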); conditions: HEK293 TRPC6, membrane potential fluorescence, at 10 µM; activation: hits give high values; outcome: activation
[12] = biological target: Short transient receptor potential channel 6 (Mus musculus) (UniProt Q61143); experiment: positive modulators of mouse TRPC6 channel – HEK293 cells, membrane potential dye, duplicate, selectivity assay for TRPC4 potentiator project, confirmation (AID 434952); conditions: HEK293 TRPC6, membrane potential dye fluorescence, at 10 µM, maximal acetylcholine added after compound; hits give high values
[13] = biological target: Short transient receptor potential channel 4 (Mus musculus) (UniProt Q9QUQ5); experiment: calcium flux activators in TRPC4/5HT1a cells, counter-screen for TRPC4 activator project, cell-based, second counter screen, HEK293 TRPC4/5HT1a, Fluo-4 (AID 434977;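 active = calcium signal rise above buffer-control mean plus 5 SD in both duplicates, and also a hit in the primary screen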;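 as to activation: plate controls were assay buffer for no effect and maximal serotonin response for full effect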); conditions: Fluo-4 calcium flux, at 10 µM; hits give high values
[14] = serotonin-gated TRPC4 signal block – cell-based, second counter screen, HEK293 TRPC4/5HT1a, Fluo-4, counter-screen for TRPC4 inhibitor project, confirmation (AID 434978;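 active = primary screen active whose calcium signal fell more than 3 SD beyond the full-serotonin control mean in both duplicate plates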;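 as to outcome: serotonin given first at submaximal then at maximal dose after compound preincubation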); conditions: Fluo-4 calcium flux, at 10 µM, serotonin added to trigger calcium flux; hits give high values
[15] = test system: TRPC4 (mouse), co-expressed with 5HT1a in HEK293; experiment: enhancement of serotonin-evoked TRPC4 response – cell-based, second counter screen, HEK293 TRPC4/5HT1a, Fluo-4, counter-screen for TRPC4 potentiator project, confirmation (AID 434979;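 active = signal rise over 3 SD above mean of control wells given weak agonist, in both repeats and first screen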); conditions: Fluo-4 calcium flux, at 10 µM, serotonin added at its EC20 dose; hits give high values
[16] = nonspecific calcium rise without TRPC4 – cell-based, HEK293 mu-opioid receptor line, counter-screen for TRPC4 activator project, confirmation (AID 449723;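 active = hit in primary screen, with calcium signal over 5 SD above buffer well mean in both duplicates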;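 also: counter screen cells carry the mu-opioid receptor alone and lack TRPC4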); conditions: HEK293 mu-opioid cells, Fluo-4 calcium fluorescence, at 10 µM; hits give high values
[17] = nonspecific potentiation of DAMGO calcium response – cell-based, HEK293 mu-opioid receptor line, counter-screen for TRPC4 allosteric potentiator project, confirmation (AID 449724;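 active = calcium signal rise more than 3 SD above the low-dose agonist control mean, in both duplicate plates and the primary screen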); conditions: HEK293 mu-opioid receptor cells, Fluo-4 calcium flux, at 10 µM, compound added before EC20 DAMGO stimulus; hits give high values

Short transient receptor potential channel 4 (Mus musculus), sequence (Q9QUQ5 whole entry, looked up): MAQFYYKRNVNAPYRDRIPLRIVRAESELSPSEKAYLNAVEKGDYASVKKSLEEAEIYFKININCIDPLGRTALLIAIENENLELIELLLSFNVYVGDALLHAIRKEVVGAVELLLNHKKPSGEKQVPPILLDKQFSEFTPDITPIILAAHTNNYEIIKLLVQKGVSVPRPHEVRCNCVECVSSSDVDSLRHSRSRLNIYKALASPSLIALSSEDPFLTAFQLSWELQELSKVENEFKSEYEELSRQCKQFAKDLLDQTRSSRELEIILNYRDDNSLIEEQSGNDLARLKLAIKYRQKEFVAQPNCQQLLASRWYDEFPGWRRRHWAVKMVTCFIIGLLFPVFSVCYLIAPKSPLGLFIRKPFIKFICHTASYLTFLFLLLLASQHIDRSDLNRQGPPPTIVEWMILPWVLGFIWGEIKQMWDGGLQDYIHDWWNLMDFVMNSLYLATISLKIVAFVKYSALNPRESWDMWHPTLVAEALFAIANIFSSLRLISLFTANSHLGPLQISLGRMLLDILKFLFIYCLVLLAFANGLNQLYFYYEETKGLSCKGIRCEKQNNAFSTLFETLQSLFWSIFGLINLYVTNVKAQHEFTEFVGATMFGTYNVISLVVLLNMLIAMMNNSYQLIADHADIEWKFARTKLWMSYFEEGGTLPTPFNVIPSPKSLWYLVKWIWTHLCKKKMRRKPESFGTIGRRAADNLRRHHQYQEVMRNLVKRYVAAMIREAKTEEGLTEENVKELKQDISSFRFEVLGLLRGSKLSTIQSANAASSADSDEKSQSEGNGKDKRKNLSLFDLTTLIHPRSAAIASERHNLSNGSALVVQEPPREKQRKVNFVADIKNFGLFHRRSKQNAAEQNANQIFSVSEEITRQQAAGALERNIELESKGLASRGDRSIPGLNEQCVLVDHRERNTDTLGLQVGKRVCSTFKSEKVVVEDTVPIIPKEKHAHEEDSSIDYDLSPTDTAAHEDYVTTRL
Short transient receptor potential channel 6 (Mus musculus), sequence (Q61143 whole entry, looked up): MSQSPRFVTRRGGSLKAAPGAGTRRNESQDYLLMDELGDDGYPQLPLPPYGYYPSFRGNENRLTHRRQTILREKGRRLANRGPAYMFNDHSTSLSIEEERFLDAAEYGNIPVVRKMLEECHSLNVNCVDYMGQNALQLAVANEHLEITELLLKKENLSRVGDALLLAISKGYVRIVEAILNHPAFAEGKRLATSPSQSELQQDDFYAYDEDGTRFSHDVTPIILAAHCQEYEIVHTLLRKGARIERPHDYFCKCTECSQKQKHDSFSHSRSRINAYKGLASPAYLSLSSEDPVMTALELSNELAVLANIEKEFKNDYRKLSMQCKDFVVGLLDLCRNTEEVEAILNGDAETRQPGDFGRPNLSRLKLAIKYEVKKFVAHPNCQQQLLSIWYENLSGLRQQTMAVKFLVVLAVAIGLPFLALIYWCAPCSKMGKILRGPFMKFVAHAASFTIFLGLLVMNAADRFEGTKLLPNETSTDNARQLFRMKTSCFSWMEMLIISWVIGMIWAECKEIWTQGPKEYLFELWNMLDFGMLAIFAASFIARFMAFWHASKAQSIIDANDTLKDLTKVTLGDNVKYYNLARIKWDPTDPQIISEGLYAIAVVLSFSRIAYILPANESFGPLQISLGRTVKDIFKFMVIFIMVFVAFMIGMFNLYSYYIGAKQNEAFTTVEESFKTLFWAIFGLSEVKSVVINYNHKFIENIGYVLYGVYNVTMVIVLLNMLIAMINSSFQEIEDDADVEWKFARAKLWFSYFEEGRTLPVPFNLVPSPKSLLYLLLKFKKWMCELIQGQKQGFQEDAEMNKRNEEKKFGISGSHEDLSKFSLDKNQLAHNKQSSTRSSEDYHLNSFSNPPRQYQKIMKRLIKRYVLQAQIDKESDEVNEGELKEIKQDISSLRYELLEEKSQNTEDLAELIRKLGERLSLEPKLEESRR

Cn1c(C(=O)N[C@@H](C(=O)O)c2ccccc2)cc2cc(Cl)ccc21
inactive: outcome [1] | outcome [2] | outcome [3] | outcome [4] | outcome [5] | outcome [6] | outcome [7] | outcome [8] | outcome [9] | outcome [10] | outcome [11] | outcome [12] | outcome [13] | outcome [14] | outcome [15] | outcome [16] | outcome [17]

Cc1oc(-c2ccc(Cl)cc2)nc1CN1CCC(C(=O)N2CCc3ccccc3C2)CC1
active: potentiation [4] 16% | potentiation [15] 10.2%
inactive: outcome [1] | outcome [2] | outcome [3] | outcome [5] | outcome [6] | outcome [7] | outcome [8] | outcome [9] | outcome [10] | outcome [11] | outcome [12] | outcome [13] | outcome [14] | outcome [16] | outcome [17]

COc1ccc(/C=C(\C#N)C(=O)N2CCOCC2)cc1Br
inactive: outcome [1] | outcome [2] | outcome [3] | outcome [5] | outcome [6] | outcome [7] | outcome [8] | outcome [9] | outcome [10] | outcome [11] | outcome [12] | outcome [13] | outcome [14] | outcome [16] | outcome [17]
active: potentiation [4] 17% | potentiation [15] 20.4%

CCN1CCN(c2nc(N)c([N+](=O)[O-])c(Nc3ccc(C)c(C)c3)n2)CC1
active: potentiation [15] 10.5%
inactive: outcome [1] | outcome [2] | outcome [3] | outcome [4] | outcome [5] | outcome [6] | outcome [7] | outcome [8] | outcome [9] | outcome [10] | outcome [11] | outcome [12] | outcome [13] | outcome [14] | outcome [16] | outcome [17]

N=c1c(C(=O)NCC2CCCO2)cc2c(=O)n3ccccc3nc2n1Cc1ccccc1Cl (stereo not given)
active: potentiation [3] 96% | potentiation [4] 102% | potentiation [15] 101%
inactive: outcome [1] | outcome [2] | outcome [5] | outcome [6] | outcome [7] | outcome [8] | outcome [9] | outcome [10] | outcome [11] | outcome [12] | outcome [13] | outcome [14] | outcome [16] | outcome [17]

CC(=O)Nc1ccc(S(=O)(=O)N2CCN(CCCOc3cc(C)ccc3C)CC2)cc1
active: potentiation [4] 24%
inactive: outcome [1] | outcome [2] | outcome [3] | outcome [5] | outcome [6] | outcome [7] | outcome [8] | outcome [9] | outcome [10] | outcome [11] | outcome [12] | outcome [13] | outcome [14] | outcome [15] | outcome [16] | outcome [17]

COc1cc(OC)c2c(-c3ccccc3)cc(=O)oc2c1C(CCN1CCCCC1)c1ccc(N(C)C)cc1 (stereo not given)
inactive: outcome [2] | outcome [3] | outcome [4] | outcome [5] | outcome [6] | outcome [7] | outcome [8] | outcome [9] | outcome [10] | outcome [11] | outcome [12] | outcome [14] | outcome [15] | outcome [16] | outcome [17]
active: activation [1] 82% | activation [13] 38.3%

CCCCN1C(=O)C(=O)N(CC(=O)Nc2cc(OCC)c(N3CCOCC3)cc2OCC)C1=O
inactive: outcome [1] | outcome [2] | outcome [3] | outcome [4] | outcome [5] | outcome [6] | outcome [7] | outcome [8] | outcome [9] | outcome [10] | outcome [11] | outcome [12] | outcome [13] | outcome [14] | outcome [15] | outcome [16] | outcome [17]

CC(C)c1nc(N2CCOCC2)c(C#N)c2c1CCCC2
inactive: outcome [1] | outcome [2] | outcome [3] | outcome [4] | outcome [5] | outcome [6] | outcome [7] | outcome [8] | outcome [9] | outcome [10] | outcome [11] | outcome [12] | outcome [13] | outcome [14] | outcome [15] | outcome [16] | outcome [17]

Cc1ccccc1OCCNc1cc(N2CCNCC2)ccc1[N+](=O)[O-]
inactive: outcome [1] | outcome [2] | outcome [3] | outcome [4] | outcome [5] | outcome [6] | outcome [7] | outcome [8] | outcome [9] | outcome [10] | outcome [11] | outcome [12] | outcome [13] | outcome [14] | outcome [15] | outcome [16] | outcome [17]

CCOc1cc(/C=C(\C#N)C(=O)Nc2cccc(C(=O)O)c2)cc(Br)c1OC(=O)c1ccc(OC)cc1
active: potentiation [4] 28% | potentiation [15] 16.7%
inactive: outcome [1] | outcome [2] | outcome [3] | outcome [5] | outcome [6] | outcome [7] | outcome [8] | outcome [9] | outcome [10] | outcome [11] | outcome [12] | outcome [13] | outcome [14] | outcome [16] | outcome [17]

CCC(=O)c1ccc(N2CCN(C(=O)c3ccccc3Br)CC2)c(F)c1
inactive: outcome [1] | outcome [2] | outcome [3] | outcome [4] | outcome [5] | outcome [6] | outcome [7] | outcome [8] | outcome [9] | outcome [10] | outcome [11] | outcome [12] | outcome [13] | outcome [14] | outcome [16] | outcome [17]
active: potentiation [15] 19.2%

Cc1ccc2[nH]c(C)c(CCN(Cc3cccnc3)C(=S)NC(C)(C)C)c2c1
inactive: outcome [1] | outcome [2] | outcome [3] | outcome [4] | outcome [5] | outcome [6] | outcome [7] | outcome [8] | outcome [9] | outcome [10] | outcome [11] | outcome [12] | outcome [13] | outcome [14] | outcome [15] | outcome [16] | outcome [17]

Cc1cc(Oc2ccc(C(C)(C)C)cc2)nc(N2CCOCC2)n1
inactive: outcome [1] | outcome [2] | outcome [3] | outcome [5] | outcome [6] | outcome [7] | outcome [8] | outcome [9] | outcome [10] | outcome [11] | outcome [12] | outcome [13] | outcome [14] | outcome [16] | outcome [17]
active: potentiation [4] 7% | potentiation [15] 21.6%

CCC(=O)c1cc2c(C)cc(=O)oc2c(C)c1OC(=O)C(C)C
inactive: outcome [1] | outcome [2] | outcome [3] | outcome [4] | outcome [6] | outcome [7] | outcome [8] | outcome [9] | outcome [10] | outcome [11] | outcome [12] | outcome [13] | outcome [15] | outcome [16] | outcome [17]
active: inhibition [5] 85% | inhibition [14] 12.2%
